Assay results taken from PubChem BioAssay AID2061321 (National Center for Advancing Translational Sciences (NCATS), 2025).
Records with an inconclusive call do not appear. The source made the active and inactive calls. Calls come from the whole dose curve; as a rule, active = well fitted inhibition curve with a large enough effect; inconclusive = small, poorly fitted or top-dose-only effect; inactive = flat fitted curve, though single readings scatter. Non-standard residues stand in square brackets, D forms with d. Residues, ends and D or L forms follow the SMILES beside them. *: point of attachment. Dolaproine = CO[C@@H]([C@@H]1CCCN1)[C@@H](C)C(=O)O; Dil = CC[C@H](C)[C@H](NC)[C@@H](CC(=O)O)OC; NMe2Val = CC(C)[C@@H](C(=O)*)N(C)C

Assay: Identification of antibody-drug conjugate (ADC) payloads which are substrates of ATP-binding cassette drug efflux transporters: ABCG2-H460 cell line
Conditions: H460 MX20 (ABCG2) viability, CellTiter-Glo, 48 h
From the text: Antibody-drug conjugates (ADCs) feature an antibody recognizing a specific protein joined to a potent toxic payload. Numerous antibody-drug conjugates have received FDA approval; however, clinical resistance arises. Resistance mechanisms include decreased expression or mutation of the antibody target, impaired payload release, or increased expression of ATP-binding cassette (ABC) efflux transporters associated with multidrug resistance. We therefore sought to characterize the interaction of ABC multidrug transporters with ADC payloads. We performed a high-throughput screen with 27 common ADC payloads using cells lines expressing ABC transporters P-glycoprotein (P-gp, encoded by ABCB1) or ABCG2 (encoded by ABCG2). Confirmatory assays were also performed using cells transfected to express P-gp, ABCG2, or MRP1 (encoded by ABCC1). Several commonly used ADC payloads were substrates of P-gp, including calicheamicin gamma1, monomethyl auristatin E, DM1, and DM4. All the pyrrolobenzodiazepines tested - SJG136, SGD-1882, SG2057, and SG3199 - were substrates of P-gp, ABCG2, and MRP1. […] These findings highlight the risk of transporter-mediated resistance with certain ADC payloads and underscore the importance of selecting payloads that evade ABC transporter recognition in future ADC development.
HEK-293 cells were transfected with empty vector (pcDNA) or vector containing the human ABCB1 (MDR-19), ABCG2 (R-5), or ABCC1 gene (MRP1) and were maintained in EMEM with 2 mg/mL G418 added to maintain transporter expression. The HeLa derivative KB-3-1 and the P-gp overexpressing KB-8-5-11 subline were maintained in DMEM; KB-8-5-11 additionally received 100 ng/mL colchicine. H460 parental cells were obtained from the Division of Cancer Treatment and Diagnosis Tumor Repository, National Cancer Institute at Frederick, MD and were cultured in RPMI. The ABCG2 expressing subline H460 MX20 was generated by selecting H460 cells in 20 nM mitoxantrone. Media in all cases was supplemented with 10% FBS and 1% penicillin-streptomycin. We explored 27 common ADC payloads, in two orthogonal, paired cell line sets-a drug selected and transfected set for each transporter--to identify substrates of the ABC transporters P-gp and ABCG2. Compounds were sourced from Levena Biopharma (San Diego, CA), Selleck Chem (Houston, TX), ChemieTek (Indianapolis, IN), or Microsource Discovery Systems (Gaylordsville, CT). Screening was performed as previously described. Briefly, cells were plated at a density of 500 cells/well in 1536 well plates with compounds added using a 1536-head pin tool (Kalypsys, San Diego CA). Cells were incubated with cytotoxic drugs and processed with CellTiter Glo reagent (Promega, Madison, WI) to determine viability after 48 hours. P-gp substrates were identified by comparing compound activity between paired sets of low-expressing (sensitive) and over-expressing (resistant) cell lines.
In the case of `CC[C@@]1(O)C(=O)OCc2c1cc1n(c2=O)Cc2cc3ccccc3nc2-1`, the Potency is reported as 9.5 nM (active). In the case of `CC[C@H](C)[C@@H]1NC(=O)CNC(=O)[C@H]2Cc3c([nH]c4cc(O)ccc34)S(=O)C[C@H](NC(=O)CNC1=O)C(=O)N[C@@H](CC(N)=O)C(=O)N1C[C@H](O)C[C@H]1C(=O)N[C@@H]([C@@H](C)[C@@H](O)CO)C(=O)N2` (stereo partly specified), the Potency is reported as 948 nM (active). In the case of `COc1cccc2c1C(=O)c1c(O)c3c(c(O)c1C2=O)C[C@@](O)(C(=O)CO)CC3OC1CC(N2CCOC(OC)C2)C(O)C(C)O1` (stereo partly specified), the Potency is reported as 3 nM (active). With `CC[C@H](C)[C@@H]([C@@H](CC(=O)N1CCC[C@H]1[C@H](OC)[C@@H](C)C(=O)N[C@@H](Cc1ccccc1)C(=O)O)OC)N(C)C(=O)[C@@H](NC(=O)[C@H](C(C)C)N(C)C)C(C)C` (NMe2Val-V[Dil][Dolaproine]F-OH) the Potency was 42.3 nM (active). For `COc1cc2cc(C(=O)N3C[C@@H](CCl)c4c3cc(O)c3ccccc43)[nH]c2c(OC)c1OC`, the Potency was 1.1 nM (active). With `CC[C@H](C)[C@@H]([C@@H](CC(=O)N1CCC[C@H]1[C@H](OC)[C@@H](C)C(=O)N[C@H](C)[C@@H](O)c1ccccc1)OC)N(C)C(=O)[C@@H](NC(=O)[C@H](C(C)C)N(C)C)C(C)C` the Potency was 1.3 nM (active).
